Test results published in PubChem BioAssay AID1159580 (chemical genetic matrix, 2015).
The campaign covered roughly 5,500 compounds. About 2,000 (36%) were called active. Inconclusive results (about 18%) are left out. Cut-off read from the data, not from the text of the source: active = normalized growth mostly below about 0.91 (no sharp cut-off); inconclusive = no clear call, values can overlap the other calls; inactive = mostly above about 0.92. Some of the results follow.

Assay: chemical genetic growth profiling, strain panel (AID 1159580);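 note: tested at 20 µM; growth read once vehicle control cultures reached saturation at 30 °C; 1 = growth at the plate median or of vehicle wells; lower values mean less growth of the strain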
Conditions: growth OD

Measured: normalized growth

CCCN1C[C@H](CSC)C[C@@H]2c3cccc4[nH]cc(c34)C[C@H]21
inactive: S. cerevisiae deletion strains, locus YKL009W, strain mrt4, active compounds read low 1.01 | S. cerevisiae deletion strains, locus YKL068W, active compounds read low 1.02 | S. cerevisiae deletion strains, locus YKL085W, strain MDH1 (second series), active compounds read low 1 | S. cerevisiae deletion strains, locus YKL085W, strain MDH1, active compounds read low 1 | S. cerevisiae deletion strains, locus YKL160W, strain elf1, active compounds read low 1.01 | S. cerevisiae deletion strains, locus YKL190W, strain CNB1, active compounds read low 0.995 | S. cerevisiae deletion strains, locus YKR001C, strain vps1, active compounds read low 1.02 | S. cerevisiae deletion strains, locus YKR026C, strain gcn3, active compounds read low 1.02 | S. cerevisiae deletion strains, locus YKR091W, strain srl3, active compounds read low 0.997 | S. cerevisiae deletion strains, locus YLL001W, strain dnm1, active compounds read low 1 | S. cerevisiae deletion strains, locus YLL026W, active compounds read low 1.01 | S. cerevisiae deletion strains, locus YLL041C, strain sdh2, active compounds read low 0.995 | S. cerevisiae deletion strains, locus YLR027C, strain aat2, active compounds read low 1 | S. cerevisiae deletion strains, locus YLR039C, strain RIC1, active compounds read low 1.11 | S. cerevisiae deletion strains, locus YLR058C, strain SHM2, active compounds read low 1.01 | S. cerevisiae deletion strains, locus YLR102C, strain apc9, active compounds read low 1.03 | S. cerevisiae deletion strains, locus YLR113W, strain HOG1, active compounds read low 1.06 | S. cerevisiae deletion strains, locus YLR221C, strain rsa3, active compounds read low 1 | S. cerevisiae deletion strains, locus YLR258W, strain gsy2, active compounds read low 1.01 | S. cerevisiae deletion strains, locus YLR262C, strain YPT6 (second series), active compounds read low 1.07 | S. cerevisiae deletion strains, locus YLR262C, strain YPT6, active compounds read low 1.09 | S. cerevisiae deletion strains, locus YLR268W, strain sec22, active compounds read low 1 | S. cerevisiae deletion strains, locus YLR320W, strain mms22, active compounds read low 0.984 | S. cerevisiae deletion strains, locus YLR330W, strain CHS5, active compounds read low 0.999 | S. cerevisiae deletion strains, locus YLR342W, strain FKS1 (second series), active compounds read low 1.01 | S. cerevisiae deletion strains, locus YLR342W, strain FKS1, active compounds read low 1 | S. cerevisiae deletion strains, locus YLR357W, strain rsc2, active compounds read low 0.982 | S. cerevisiae deletion strains, locus YLR370C, strain arc18, active compounds read low 1.01 | S. cerevisiae deletion strains, locus YLR371W, strain rom2, active compounds read low 1.02 | S. cerevisiae deletion strains, locus YLR384C, strain iki3, active compounds read low 1 | S. cerevisiae deletion strains, locus YLR418C, strain cdc73, active compounds read low 0.985 | S. cerevisiae deletion strains, locus YML016C, strain PPZ1, active compounds read low 0.998 | S. cerevisiae deletion strains, locus YML032C, strain rad52, active compounds read low 1.03 | S. cerevisiae deletion strains, locus YML120C, strain ndi1, active compounds read low 1.02 | S. cerevisiae deletion strains, locus YML124C, strain tub3, active compounds read low 1.02 | S. cerevisiae deletion strains, locus YMR058W, strain fet3, active compounds read low 0.999 | S. cerevisiae deletion strains, locus YMR078C, strain ctf18, active compounds read low 1.03 | S. cerevisiae deletion strains, locus YMR125W, strain sto1, active compounds read low 1.02 | S. cerevisiae deletion strains, locus YMR129W, active compounds read low 1.02 | S. cerevisiae deletion strains, locus YMR205C, strain PFK2, active compounds read low 1.02 | S. cerevisiae deletion strains, locus YMR223W, strain ubp8, active compounds read low 1.02 | S. cerevisiae deletion strains, locus YMR231W, strain pep5, active compounds read low 1.02 | S. cerevisiae deletion strains, locus YMR263W, strain SAP30, active compounds read low 0.979 | S. cerevisiae deletion strains, locus YMR307W, strain GAS1, active compounds read low 1.03 | S. cerevisiae deletion strains, locus YNL067W, strain RPL9B, active compounds read low 0.975 | S. cerevisiae deletion strains, locus YNL071W, strain lat1, active compounds read low 1.02 | S. cerevisiae deletion strains, locus YNL128W, strain TEP1, active compounds read low 0.984 | S. cerevisiae deletion strains, locus YNL153C, strain GIM3, active compounds read low 0.983 | S. cerevisiae deletion strains, locus YNL183C, strain NPR1, active compounds read low 0.991 | S. cerevisiae deletion strains, locus YNL209W, strain ssb2, active compounds read low 1 | S. cerevisiae deletion strains, locus YNL233W, strain BNI4, active compounds read low 0.981 | S. cerevisiae deletion strains, locus YNL248C, strain rpa49, active compounds read low 0.945 | S. cerevisiae deletion strains, locus YNL250W, strain rad50, active compounds read low 1 | S. cerevisiae deletion strains, locus YNL271C, strain bni1, active compounds read low 1.02 | S. cerevisiae deletion strains, locus YNL298W, strain CLA4, active compounds read low 1.02 | S. cerevisiae deletion strains, locus YNL307C, strain MCK1, active compounds read low 1.03 | S. cerevisiae deletion strains, locus YNL322C, strain KRE1 (second series), active compounds read low 1.01 | S. cerevisiae deletion strains, locus YNL322C, strain KRE1, active compounds read low 1 | S. cerevisiae deletion strains, locus YNR049C, strain mso1, active compounds read low 1.01 | S. cerevisiae deletion strains, locus YNR052C, strain pop2, active compounds read low 1.02 | S. cerevisiae deletion strains, locus YOL006C, strain TOP1, active compounds read low 0.966 | S. cerevisiae deletion strains, locus YOL012C, strain htz1 0.77 | S. cerevisiae deletion strains, locus YOL147C, strain pex11, active compounds read low 1.02 | S. cerevisiae deletion strains, locus YOR001W, strain rrp6, active compounds read low 0.983 | S. cerevisiae deletion strains, locus YOR061W, strain CKA2, active compounds read low 0.992 | S. cerevisiae deletion strains, locus YOR069W, strain VPS5, active compounds read low 0.989 | S. cerevisiae deletion strains, locus YOR070C, strain gyp1, active compounds read low 0.997 | S. cerevisiae deletion strains, locus YOR080W, strain dia2, active compounds read low 1.02 | S. cerevisiae deletion strains, locus YOR083W, strain WHI5, active compounds read low 0.966 | S. cerevisiae deletion strains, locus YOR106W, strain vam3, active compounds read low 1.01 | S. cerevisiae deletion strains, locus YOR136W, strain idh2, active compounds read low 1.02 | S. cerevisiae deletion strains, locus YOR144C, strain elg1, active compounds read low 1.01 | S. cerevisiae deletion strains, locus YOR184W, strain ser1, active compounds read low 1.05 | S. cerevisiae deletion strains, locus YOR231W, strain MKK1, active compounds read low 1.08 | S. cerevisiae deletion strains, locus YOR265W, strain rbl2, active compounds read low 1.02 | S. cerevisiae deletion strains, locus YOR270C, strain vph1, active compounds read low 1.07 | S. cerevisiae deletion strains, locus YOR290C, strain snf2, active compounds read low 1 | S. cerevisiae deletion strains, locus YOR316C, strain cot1, active compounds read low 1.02 | S. cerevisiae deletion strains, locus YPL051W, strain arl3, active compounds read low 1.01 | S. cerevisiae deletion strains, locus YPL055C, strain LGE1, active compounds read low 0.946 | S. cerevisiae deletion strains, locus YPL078C, strain atp4, active compounds read low 1.01 | S. cerevisiae deletion strains, locus YPL106C, strain sse1, active compounds read low 1.03 | S. cerevisiae deletion strains, locus YPL240C, strain hsp82, active compounds read low 1.01 | S. cerevisiae deletion strains, locus YPL241C, strain CIN2, active compounds read low 1.03 | S. cerevisiae deletion strains, locus YPL256C, strain CLN2, active compounds read low 1.06 | S. cerevisiae deletion strains, locus YPR119W, strain clb2, active compounds read low 1.02 | S. cerevisiae deletion strains, locus YPR141C, strain kar3, active compounds read low 1.01 | S. cerevisiae deletion strains, locus YPR163C, strain tif3, active compounds read low 1.02 | S. cerevisiae deletion strains, locus YPR167C, strain met16, active compounds read low 1.02 | S. cerevisiae deletion strains, strain wtn01, active compounds read low 0.995 | S. cerevisiae strains, strain wild type, active compounds read low 0.997
